The results in this text go back to PubChem BioAssay (NCI).

About 79,000 compounds went through this panel and 15% of them were active in at least one assay; those are over-represented in the sample as a whole. A number with no mark means an inactive call. Active and inactive are the calls of the source. Rule as the data show it: active = growth inhibition above about 70%; inactive = the rest.

Test [1] is described as follows: NCI Yeast Anticancer Drug Screen. Data for the rad50 strain (AID 155).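 Also: 0% = growth of vehicle-only cultures of the same strain.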 Particulars: S. cerevisiae rad50 strain growth inhibition; at 50.0 µM; stronger effect = higher value. In short, it runs like this: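 Inhibition values express reduced yeast growth in compound-treated cultures relative to vehicle-treated controls.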
Test [2] in a line: NCI Yeast Anticancer Drug Screen. Data for the mec2-1 strain (AID 157). As to conditions: S. cerevisiae mec2-1 strain, at 50.0 µM, stronger effect = higher value. The gist of the method: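 Vehicle-treated cultures served as reference for growth inhibition of compound-exposed mec2-1 yeast.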
A short description of test [3]: NCI Yeast Anticancer Drug Screen. Data for the sgs1 mgt1 strain (AID 161).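 Also: 0% = growth of cultures given vehicle only.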 As to conditions: S. cerevisiae sgs1 mgt1 strain, at 50.0 µM, stronger effect = higher value. In short, it runs like this:
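Inhibition of yeast growth, normalised to vehicle-treated controls, is reported for a strain bearing genetic alterations in DNA damage repair.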

Test [4] can be described thus: NCI Yeast Anticancer Drug Screen. Data for the cln2 rad14 strain (AID 165).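 Also: 0% = growth equal to vehicle treated cultures.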 As to conditions: S. cerevisiae cln2 rad14 strain, at 50.0 µM, stronger effect = higher value. The gist of the method: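 Each compound was tested on cln2 rad14 yeast. Inhibition of growth was calculated against vehicle-exposed controls.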
A short description of test [5]: NCI Yeast Anticancer Drug Screen. Data for the bub3 strain (AID 167). Particulars: S. cerevisiae bub3 mutant strain, at 50.0 µM, stronger effect = higher value. The gist of the method:
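Steps: expose the mutant yeast strain to compound; grow alongside vehicle-treated cultures; measure growth; express inhibition against the vehicle cultures.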

Test [6] can be described thus: NCI Yeast Anticancer Drug Screen. Data for the mlh1 rad18 strain (AID 175). As to conditions: S. cerevisiae mlh1 rad18 strain growth inhibition; at 50.0 µM; stronger effect = higher value. The gist of the method: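 Vehicle-treated cultures served as the reference for growth inhibition in a yeast strain carrying DNA damage repair alterations exposed to each compound.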

On to `CN(C)NC1=NS(=O)(=O)c2cc3c(cc2S1)N(N(C)C)C(=O)c1cc2c(cc1N(N(C)C)C3=O)SC(NN(C)C)=NS2(=O)=O`, for which the growth inhibition in test [1] is -6.3%; in test [2], -22.5%; in test [3] it was -14.4%; in test [4] it was 2.35%; in test [5], 16.4%; in test [6] it was -2.9%.
Take `CCCCC1OCCOC1C1COCCO1` (stereo not given): the growth inhibition was -7.25% in test [1]; -21.9% in test [2]; -10.8% in test [3]; -6% in test [4]; 2.55% in test [5]; 6.7% in test [6].
For `Clc1cc(Cl)cc(C=NC23CC4CC(CC(C4)C2)C3)c1`, the growth inhibition is -13.8% in test [1]; -31.2% in test [2]; -40.5% in test [3]; -20% in test [4]; -24.4% in test [5]; -11% in test [6].
With `c1cnc(NC(Nc2ncccn2)c2ccco2)nc1`, the growth inhibition is -6.5% in test [1]; -8.9% in test [2]; -5.55% in test [3]; -21.9% in test [4]; -12.2% in test [5]; -10.4% in test [6].
In the case of `CC(=O)c1c(O)ccc2c1CC(CC=O)O2` (stereo not given), the growth inhibition in test [1] is 18.6%; in test [2], -1.05%; in test [3], -20.9%; in test [4], 0.75%; in test [5], 9.05%; in test [6], -21.4%.
Turning to `CSc1nsc(SC)c1C(N)=O`, the growth inhibition in test [1] was -0.25%; in test [2], -17.6%; in test [3], 15.3%; in test [4] it was 12.5%; in test [5], 16.2%; in test [6] it was -0.85%.
Regarding `COc1cc(NCCCCCNC(C)C)c2ncccc2c1OC`, the growth inhibition in test [1] was -15.1%; in test [2], -9.9%; in test [3], -1.95%; in test [4] it was -11.3%; in test [5], 9.05%; in test [6], -3.1%.
Take `CCCCCCCCn1nnnc1N`: the growth inhibition in test [1] was -1.1%; in test [2], 21%; in test [3] it was 1.45%; in test [4], 0.5%; in test [5], 20.7%; in test [6], 8.1%.
`C1C2CC3(CO3)C1C1OC21` (stereo not given): the growth inhibition in test [1] was -39.4%; in test [2], -13.8%; in test [3] it was -26.1%; in test [4] it was 3.85%; in test [5] it was -22.2%; in test [6], -10.8%.
In the case of `O=[N+]([O-])c1ccc(Sc2ccc([N+](=O)[O-])cc2)cc1`, the growth inhibition in test [1] was 2.35%; in test [2] it was 1.45%; in test [3], 8%; in test [4], 22.6%; in test [5] it was -0.1%; in test [6] it was 11.3%.
Consider `CC(=O)OC1CC2C(CCC3CC(C(C)=O)CCC32C)C2CCC(/C(C)=C/C=C(c3ccccc3)c3ccccc3)C12C` (stereo not given), for which the growth inhibition in test [1] is 19.6%; in test [2], 3.1%; in test [3] it was 7.35%; in test [4] it was -9.4%; in test [5], -3.05%; in test [6], 2.6%.
On to `Nc1ccc(C(=O)Nc2cccc(OCc3nc(N)nc(N)c3-c3ccc(Cl)cc3)c2)cc1`, for which the growth inhibition is 16.6% in test [1]; -6.15% in test [2]; -16.2% in test [3]; 16.5% in test [4]; 2.3% in test [5]; 13.2% in test [6].
Consider `CCOC1C[C@H]2C[C@H]3[C@@H]4CC=C5C[C@@H](OC(C)=O)CC[C@]5(C)[C@H]4CC[C@]3(C)C2=C(C)O1` (stereo not given in full), for which the growth inhibition in test [1] is 20.9%; in test [2] it was 12.7%; in test [3], 22.9%; in test [4], 36%; in test [5], 8.05%; in test [6], 20.6%.
As for `C/C=C/C1OCC(C)(C)CO1`, the growth inhibition in test [1] is -0.8%; in test [2], 22.9%; in test [3] it was -12.9%; in test [4] it was -46.8%; in test [5], -24.7%; in test [6], -1.5%.
As to `OC1CCCC2CCCC12` (stereo not given), the growth inhibition in test [1] was 1%; in test [2] it was 1.15%; in test [3], -8.1%; in test [4], 15.4%; in test [5], 16.4%; in test [6], -5.75%.
Regarding `CC(C)c1cc(C(C)C)c(Cc2c(C(C)C)cc(C(C)C)cc2C(C)C)c(C(C)C)c1`, the growth inhibition in test [1] was 15%; in test [2], 14.2%; in test [3] it was 0.3%; in test [4], 0.55%; in test [5], -2%; in test [6], 20.3%.
Regarding `[O-][N+](=Nc1ccccc1Cl)c1ccccc1Cl`, the growth inhibition in test [1] was 44%; in test [2], 16%; in test [3], 62.7%; in test [4], 4.15%; in test [5], 28.2%; in test [6], 31.2%.
With `Clc1ccc(CSCSCc2ccc(Cl)cc2)cc1`, the growth inhibition is 5.95% in test [1]; -15.3% in test [2]; 10.8% in test [3]; -40.9% in test [4]; 19.6% in test [5]; 4.3% in test [6].
As to `O=C1CSC(=S)N1/N=C/c1ccc([N+](=O)[O-])s1`, the growth inhibition in test [1] was 97.8% (active); in test [2], 98.8% (active); in test [3], 98.3% (active); in test [4], 98.5% (active); in test [5], 98.8% (active); in test [6], 98.8% (active).
As for `O=C(O)C(CO)(c1ccccc1)c1ccccc1`, the growth inhibition is -3.2% in test [1]; -3.9% in test [2]; -8.25% in test [3]; -1.65% in test [4]; -1.55% in test [5]; -0.15% in test [6].
